# From article PMC5540273 (PLoS ONE, 2017)
# Test system: T1, p38-alpha
# T1 construct: gene MAPK14
# Conditions: concentration: 1 μM, replicates: in singlicate; n = 1
# 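Note: KINOMEscan kinase panel screen.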
row,SMILES,%Inh [%]
1,O=C(NCCNc1ccnc(Nc2ccc(F)cc2)n1)Nc1ccc2c(c1)OCO2 [GSK1379882],19
2,Cc1ccc(-c2ccc3c(ccc4sc5c(c43)NC[C@@H](C)N=C5N(C)C)n2)cn1,0
3,Cc1cc(Nc2nc(-c3cccc(C)n3)nc3ccccc23)ccn1 [GW872411],20
4,Nc1nc(-c2ccccc2F)c(-c2ccnc3ccccc23)s1 [GW560459],99.8
5,COc1ccc(-c2cc3c(C)nc(N)nc3n([C@H]3CC[C@H](O)CC3)c2=O)cn1,0
6,OCCCNc1nccc(-c2c(-c3cccc(C(F)(F)F)c3)nn3cc(C(F)(F)F)ccc23)n1 [GW630813],99.4
7,CN(C)c1cc(-c2ccc3c(N)n[nH]c3c2)nc(N)n1 [GSK2219329],0
8,Cl.c1ccc(Cn2cnc3cc(Nc4ncnc5ccccc45)ccc32)cc1 [GW272142],0
9,Cc1cccc(-c2cc(-c3c[nH]nc3-c3ccccn3)ccn2)c1 [GW679395],47
10,CCC(=O)c1c(-c2ccccc2)c2cc(Cl)ccc2c(=O)n1Cc1cc(S(C)(=O)=O)n(CCC(C)(C)O)n1,16
11,Cc1nnc(-c2ccc(C)c(-c3ccc(C(=O)O)cc3)c2)o1 [GW608005],0
12,COc1cc2nccc(Nc3ccc(OCc4ccc(NC(C)=O)cc4)cc3)c2cc1OC.Cl [GW440135],18
13,COC(=O)c1c(-c2ccccc2)c2cc(Br)ccc2c(=O)n1Cc1ccc(NC(=O)CCC(=O)O)cc1,5
14,Cc1nc(N(C)[C@H]2CN(C(=O)CC#N)CC[C@H]2C)c2cc[nH]c2n1,0
15,COc1cc2ncn(-c3cc(OCc4ccncc4)c(C(N)=O)s3)c2cc1OC [GSK336313],5
16,CCC(=O)c1c(-c2ccccc2)c2cc(Cl)ccc2c(=O)n1Cc1cc(S(C)(=O)=O)n(CC(N)=O)n1,0
17,CCS(=O)c1ccc(-c2coc3ccc(-c4nnc(C)o4)cc23)cc1 (centres unmarked),0
18,COc1ccc(-c2cc3c(C)nc(N)nc3n([C@H]3CC[C@H](OCCO)CC3)c2=O)cn1,0

row,SMILES,%Inh [%]
1,CC(C)(C)c1ccc(C(=O)Nc2cn3cc(-c4ccccc4)ccc3n2)cc1,0
2,COc1cc(Nc2nccc(N3CCC(NC(=O)C4COc5ccccc5O4)C3)n2)cc(OC)c1OC (centres unmarked) [GSK1379761],26
3,CN1C(=O)C(Nc2ccccc2)=C(c2ccccc2)C1=O [SB-300079],0
4,COc1ccc(-n2cnc3c(N)ncnc32)cc1 [SKF-97236],0
5,CCc1ccc(-c2ccc3c(c2)-c2nn(C)cc2S(=O)(=O)N3C)cc1,0
6,Cc1ccc(Oc2ccc(Nc3ncnc4cc[nH]c34)cc2C)cn1,5
7,O=C(Nc1n[nH]c2nc(-c3ccccc3)c(Br)cc12)C1CC1 [SB-708998],7
8,Cc1ccccc1COc1cc(-n2cnc3cc(Cl)ccc32)sc1C(N)=O [GW813349],0
9,COc1cc(OC)cc(-c2cc3cnc(N)nc3nc2NC(=O)NC(C)(C)C)c1,6
10,COc1cc(Nc2nccc(N3CCC(NC(=O)C(C)c4ccc(Cl)cc4)C3)n2)cc(OC)c1OC (centres unmarked) [GSK1379757],10
11,CCCC(=O)Nc1n[nH]c2ncc(-c3cccc4ccccc34)cc12 [SB-642057],14
12,COc1ccc(-c2coc3ccc(-c4nnc(SCc5cccc(C#N)c5)o4)cc23)cc1,5
13,Cc1nnc(-c2ccc3ncn(-c4ccc(S(C)=O)cc4)c3c2)o1 (centres unmarked),0
14,O=C1NC(=O)C(c2ccccc2)=C1Nc1cccc(O)c1 [SB-390534],1
15,Nc1ncnc2c1ncn2-c1cccc2ccccc12 [SKF-97184],0
16,COc1ccc(Nc2nccc(N3CCC(NS(=O)(=O)c4ccc(NC(C)=O)cc4)C3)n2)cc1 (centres unmarked) [GSK1379729],82
17,COc1cc2ncn(-c3cc(OCc4ccc(S(C)(=O)=O)cc4)c(C(N)=O)s3)c2cc1OC [GW869979],1

# Test system: T2, p38-beta
# T2 construct: gene MAPK11
# Conditions: concentration: 1 μM, replicates: in singlicate; n = 1
row,SMILES,%Inh [%]
1,O=C(NCCNc1ccnc(Nc2ccc(F)cc2)n1)Nc1ccc2c(c1)OCO2 [GSK1379882],0
2,O=C(NCc1cccs1)c1cc(C(=O)c2c(Cl)cccc2Cl)c[nH]1 [GW823670],9
3,Cc1ccc(-c2ccc3c(ccc4sc5c(c43)NC[C@@H](C)N=C5N(C)C)n2)cn1,0
4,Cc1cc(Nc2nc(-c3cccc(C)n3)nc3ccccc23)ccn1 [GW872411],0
5,Nc1nc(-c2ccccc2F)c(-c2ccnc3ccccc23)s1 [GW560459],0
6,COc1ccc(-c2cc3c(C)nc(N)nc3n([C@H]3CC[C@H](O)CC3)c2=O)cn1,0
7,OCCCNc1nccc(-c2c(-c3cccc(C(F)(F)F)c3)nn3cc(C(F)(F)F)ccc23)n1 [GW630813],30
8,CN(C)c1cc(-c2ccc3c(N)n[nH]c3c2)nc(N)n1 [GSK2219329],0
9,Cl.c1ccc(Cn2cnc3cc(Nc4ncnc5ccccc45)ccc32)cc1 [GW272142],0
10,Cc1cccc(-c2cc(-c3c[nH]nc3-c3ccccn3)ccn2)c1 [GW679395],0
11,CCC(=O)c1c(-c2ccccc2)c2cc(Cl)ccc2c(=O)n1Cc1cc(S(C)(=O)=O)n(CCC(C)(C)O)n1,6
12,Cc1nnc(-c2ccc(C)c(-c3ccc(C(=O)O)cc3)c2)o1 [GW608005],0
13,COc1cc2nccc(Nc3ccc(OCc4ccc(NC(C)=O)cc4)cc3)c2cc1OC.Cl [GW440135],0
14,COC(=O)c1c(-c2ccccc2)c2cc(Br)ccc2c(=O)n1Cc1ccc(NC(=O)CCC(=O)O)cc1,5
15,Cc1nc(N(C)[C@H]2CN(C(=O)CC#N)CC[C@H]2C)c2cc[nH]c2n1,1
16,COc1cc2ncn(-c3cc(OCc4ccncc4)c(C(N)=O)s3)c2cc1OC [GSK336313],0
17,CCC(=O)c1c(-c2ccccc2)c2cc(Cl)ccc2c(=O)n1Cc1cc(S(C)(=O)=O)n(CC(N)=O)n1,8
18,CCS(=O)c1ccc(-c2coc3ccc(-c4nnc(C)o4)cc23)cc1 (centres unmarked),5

row,SMILES,%Inh [%]
1,COc1ccc(-c2cc3c(C)nc(N)nc3n([C@H]3CC[C@H](OCCO)CC3)c2=O)cn1,0
2,CC(C)(C)c1ccc(C(=O)Nc2cn3cc(-c4ccccc4)ccc3n2)cc1,11
3,COc1cc(Nc2nccc(N3CCC(NC(=O)C4COc5ccccc5O4)C3)n2)cc(OC)c1OC (centres unmarked) [GSK1379761],0
4,CN1C(=O)C(Nc2ccccc2)=C(c2ccccc2)C1=O [SB-300079],10
5,COc1ccc(-n2cnc3c(N)ncnc32)cc1 [SKF-97236],21
6,CCc1ccc(-c2ccc3c(c2)-c2nn(C)cc2S(=O)(=O)N3C)cc1,12
7,Cc1ccc(Oc2ccc(Nc3ncnc4cc[nH]c34)cc2C)cn1,28
8,O=C(Nc1n[nH]c2nc(-c3ccccc3)c(Br)cc12)C1CC1 [SB-708998],41
9,Cc1ccccc1COc1cc(-n2cnc3cc(Cl)ccc32)sc1C(N)=O [GW813349],5
10,COc1cc(OC)cc(-c2cc3cnc(N)nc3nc2NC(=O)NC(C)(C)C)c1,7
11,COc1cc(Nc2nccc(N3CCC(NC(=O)C(C)c4ccc(Cl)cc4)C3)n2)cc(OC)c1OC (centres unmarked) [GSK1379757],0
12,CCCC(=O)Nc1n[nH]c2ncc(-c3cccc4ccccc34)cc12 [SB-642057],4
13,COc1ccc(-c2coc3ccc(-c4nnc(SCc5cccc(C#N)c5)o4)cc23)cc1,11
14,Cc1nnc(-c2ccc3ncn(-c4ccc(S(C)=O)cc4)c3c2)o1 (centres unmarked),13
15,O=C1NC(=O)C(c2ccccc2)=C1Nc1cccc(O)c1 [SB-390534],3
16,Nc1ncnc2c1ncn2-c1cccc2ccccc12 [SKF-97184],0
17,COc1ccc(Nc2nccc(N3CCC(NS(=O)(=O)c4ccc(NC(C)=O)cc4)C3)n2)cc1 (centres unmarked) [GSK1379729],17
18,COc1cc2ncn(-c3cc(OCc4ccc(S(C)(=O)=O)cc4)c(C(N)=O)s3)c2cc1OC [GW869979],1
